The supplement of paper PMC5940239

What was measured:
[1] = tested on: Madurella mycetomatis MM55; conditions: 7 days
[2] = tested on: Madurella mycetomatis MM55; assay: IC90; higher = less potent; conditions: 7 days
[3] = tested on: Madurella mycetomatis MM55; assay: percent growth relative to solvent control; higher = less inhibition, active = 20 or less; conditions: 100 µM; 7 days

Row | SMILES | IC50 [1] | IC90 [2] | percent growth [3]
1 | Cc1nc(-c2ccccn2)nc(N(C)CCc2ccccc2)c1Cl | 9.25 µM | 17.8 µM | 2.82% (active)
2 | CC(c1cc(Cl)cc(Cl)c1)N(C)c1ncc2c(N)nc(N)nc2n1 (stereo not given) | 46.5 µM | 90.7 µM | 5.31% (active)
3 | O=C(Nc1cccc(Cl)c1)c1cnc(N2CCN(c3ccncc3)CC2)c(Cl)c1 | 9.3 µM | 19.6 µM | 6.08% (active)
4 | CC1=NN(c2nc3ccccc3s2)C(=O)C1Cc1cccc2ccccc12 (stereo not given) | 62.1 µM | 93 µM | 1.31% (active)
5 | COc1cc(NC(C)CCCN)c2ncccc2c1 (stereo not given) | 64.5 µM | 92.8 µM | 0.211% (active)
6 | Nc1nc2ccc(-c3cncc(Oc4ccc(F)cc4)c3)cc2[nH]1 | 40.7 µM | 85.8 µM | -2.72% (active)
7 | CN1CCN(S(=O)(=O)c2ccc(-c3ccc4c(Nc5ncc(Cl)cn5)ccnc4c3)cc2)CC1 |  |  | 98.9% (inactive)
8 | CNC(=O)C1Cc2ccccc2N1C(=O)Cc1ccc(F)cc1 (stereo not given) |  |  | 116% (inactive)
9 | O=C1N(Cc2cc3ccccc3s2)CC2CN(Cc3ccccc3)CCN12 (stereo not given) | 57.6 µM | 91.8 µM | 0.636% (active)
10 | CCN(CC)CCCN1CCN(C(=O)c2cccc(-c3noc(C(F)(F)F)n3)c2)CC1 |  |  | 118% (inactive)
11 | Clc1ccc(Cl)c(CO[C@H]2CCCC[C@@H]2n2ccnc2)c1 | 14.2 µM | 67.5 µM | 1.03% (active)
12 | c1ccc2c(c1)CN(CC1CC1)CC1(CCN(Cc3c[nH]c4cnccc34)CC1)O2 | 62.9 µM | 96 µM | 5.33% (active)
